# In the library only some 12% were active in any assay of this set; here they are far more common.
# G9a inh-1: G9a (human) methyltransferase inhibition; G9a H3K9 monomethylation, AlphaScreen, 2 h; 350,000 compounds, 8.8% hits; Q96KQ7; Potency, µM (series often up to 102 µM), without a hit: at the highest dose activity, negative = inhibition, usual class: inhibitors; further: potency means the concentration at half of the fitted maximal effect; on the % scale 0 is the no-effect control and ±100 the full control effect; nearly all actives have a fitted effect of over 75% in size
#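 AlphaScreen read-out: biotin-H3K9 peptide (500 nM) methylation by 20 nM enzyme with 20 uM SAM, 2 h at room temperature after 15 min compound preincubation; anti-monomethyl H3K9 antibody plus donor/acceptor beads, 10 min dark.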
# JMJD2A Tudor inh: JMJD2A Tudor domain (human) inhibition | O75164 | AlphaScreen JMJD2A-Tudor / H3K4me3 peptide binding | Potency, µM (highest dose often 114 µM), without a hit: at the highest dose activity change, negative = inhibition, actives largely listed as inhibitors | 390,000 compounds, 4.4% hits | AID 504339; further: potency means the concentration at half of the fitted maximal effect; on the % scale 0 is the no-effect control and ±100 the full control effect; nearly all actives have a fitted effect of over 50% in size
# Target sequence (O75164 whole entry, looked up, the tested form may be a part): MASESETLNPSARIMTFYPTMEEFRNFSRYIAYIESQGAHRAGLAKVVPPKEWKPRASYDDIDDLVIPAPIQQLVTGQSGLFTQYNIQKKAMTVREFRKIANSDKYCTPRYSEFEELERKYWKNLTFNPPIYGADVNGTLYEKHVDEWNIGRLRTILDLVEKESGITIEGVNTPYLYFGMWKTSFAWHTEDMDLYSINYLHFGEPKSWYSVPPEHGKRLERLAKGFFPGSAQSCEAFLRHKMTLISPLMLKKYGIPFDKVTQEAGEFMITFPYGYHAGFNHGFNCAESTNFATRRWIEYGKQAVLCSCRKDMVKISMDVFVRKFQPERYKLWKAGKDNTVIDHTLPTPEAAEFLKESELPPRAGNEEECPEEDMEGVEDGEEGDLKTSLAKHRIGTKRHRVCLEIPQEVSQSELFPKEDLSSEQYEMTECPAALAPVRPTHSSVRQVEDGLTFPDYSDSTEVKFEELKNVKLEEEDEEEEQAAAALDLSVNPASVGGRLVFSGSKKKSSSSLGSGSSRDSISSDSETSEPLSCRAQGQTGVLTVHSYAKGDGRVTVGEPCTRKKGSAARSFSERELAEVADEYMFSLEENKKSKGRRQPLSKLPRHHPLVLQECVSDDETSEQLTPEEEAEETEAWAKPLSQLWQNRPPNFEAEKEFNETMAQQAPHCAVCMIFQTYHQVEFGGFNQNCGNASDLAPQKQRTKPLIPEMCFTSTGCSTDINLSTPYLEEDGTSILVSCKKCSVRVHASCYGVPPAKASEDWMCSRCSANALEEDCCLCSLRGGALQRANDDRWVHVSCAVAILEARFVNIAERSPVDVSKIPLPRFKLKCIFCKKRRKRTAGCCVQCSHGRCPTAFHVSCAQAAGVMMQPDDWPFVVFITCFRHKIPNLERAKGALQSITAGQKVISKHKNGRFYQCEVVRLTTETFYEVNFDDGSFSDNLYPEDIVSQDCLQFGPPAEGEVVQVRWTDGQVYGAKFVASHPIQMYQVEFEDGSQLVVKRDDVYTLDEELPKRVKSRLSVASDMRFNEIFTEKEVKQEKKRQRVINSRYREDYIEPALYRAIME
# PLK1 PBD inh: inhibitors of human PLK1 polo-box domain binding; Plk1 PBD binding of FITC phosphopeptide, fluorescence polarization; P53350; Potency, µM, inactives show max response, negative = inhibition, actives largely listed as inhibitors; 360,000 compounds, 2.8% hits; further: potency means the concentration at half of the fitted maximal effect; series mostly up to about 57 µM; on the % scale 0 is the no-effect control and ±100 the full control effect; nearly all actives have a fitted effect of over 65% in size
# HP1b binding inh: HP1-beta chromodomain-methylated histone interaction inhibition | Potency, µM (doses to about 114 µM), without a hit: at the top dose activity change, negative = inhibition, hits mostly inhibitors | 390,000 compounds, 0.56% hits | AID 540317 | P83916 | AlphaScreen HP1-beta / biotin-H3K9me3 peptide binding; further: potency means the concentration at half of the fitted maximal effect; nearly all actives have a fitted effect of over 70% in size
#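 Compound inhibition of the preformed complex between 50 nM HP1-beta and 50 nM biotinylated H3K9me3 peptide was read by AlphaScreen. Buffer was PBS pH 7.4 with 0.01% Tween-20. Incubations ran 30 min at room temperature, with 10 ug/mL donor/acceptor beads.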
# BAZ2B block: blocks human BAZ2B | Potency, µM (highest dose often 114 µM), without a hit: top-dose activity change, negative = inhibition, actives largely listed as inhibitors | 360,000 compounds, 4.4% hits | Q9UIF8 | AID 504333 | AlphaScreen BAZ2B-H3K14Ac peptide displacement; further: potency means the concentration at half of the fitted maximal effect; on the % scale 0 is the no-effect control and ±100 the full control effect; nearly all actives have a fitted effect of over 60% in size
#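 BAZ2B 50 nM plus b-H3(5-23)K14Ac 50 nM, PBS pH 7.4/0.01% Tween-20, 30 min RT; compound added (max 110 uM), 30 min RT; streptavidin donor/Ni-chelate acceptor beads 10 ug/mL final, 20 min dark; AlphaScreen read.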
# PI5P4Ka inh: blocks human PI5P4K alpha kinase activity; AID 652105; max response, %; PI5P4Kalpha enzyme, ADP-Glo luminescence, 60 min; stronger effect = lower value; 330,000 compounds, 1.2% hits; active means max response of -50% or lower; inconclusive means between -30% and -50%; inactive means -30% or higher; further: value at the top dose of about 77 µM; on the % scale 0 is the no-effect control and ±100 the full control effect
#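 Single end-point luminescence (ADP-Glo) quantified ADP from PI5P4Kalpha turnover; ATP 5 microM final, 1 h at RT, 0.1% CHAPS and 0.28 mM EGTA in HEPES pH 7.4.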
# G9a inh-2: inhibits human G9a histone lysine methyltransferase, hit confirmation | shares compounds with JMJD2A Tudor inh | G9a H3K9 monomethylation, AlphaScreen, 2 h | Potency, µM, hits mostly inhibitors | 370 compounds, 89% hits | AID 588344; further: potency means the concentration at half of the fitted maximal effect; nearly all actives have a fitted effect of over 65% in size
# Numbers without * were called inactive; ? = inconclusive; / = no result given; [ ] = remark or other dose. Unless noted, the call rests on the fitted dose curve; in most records, active means well fitted curve in the direction sought with a large enough effect; inconclusive means small, poorly fitted or top-dose-only effect, or another doubt; inactive means no such curve, though single readings can be large; an effect the other way counts as inactive or inconclusive.
SMILES,G9a inh-1,JMJD2A Tudor inh,PLK1 PBD inh,HP1b binding inh,BAZ2B block,PI5P4Ka inh,G9a inh-2
CC(C(=O)NCC1CCCCC1)N1CCN(S(=O)(=O)c2cccs2)CC1 (stereo not drawn),-12%,1%,-4%,13%,-6%,-6,/
CC(C)c1ccc(CNc2ccc(N3CCOCC3)cc2)cc1,?,40µM*,-10%,11µM*,13µM*,0,10*
O=c1oc(Nc2cccc(F)c2)nc2ccccc12,3%[59 µM],1%,-8%,30%,3%,0,/
CCCCCN1C(C(=O)c2ccccc2)=C(NC(=O)c2ccccc2Cl)c2ccccc2S1(=O)=O,-27%[59 µM],-27%,/,21%,0%[57.1 µM],/,/
CN(CC(=O)Nc1ccc(N2CCOCC2)cc1)Cc1c(O)ccc2ccccc12,0.5µM*,56µM*,4.7µM*,-1%,?,-27,0.25*
O=C(NCc1ccccc1CN1CCCCC1)c1ccc(Cl)cc1N1CCCC1=O,1µM*,?,1%,34%,3%,-1,7.9*
Cc1ccc(C(c2sc3nc(-c4ccco4)nn3c2O)N2CCOCC2)cc1 (stereo not drawn),12%[59 µM],-6%,/,35%,-1%,/,/
Cn1nc(-c2ccc(F)cc2)nc2c(=O)n(C)c(=O)nc1-2,/,-3%[57.1 µM],/,14%[57 µM],/,/,/
O=C(/C=C/c1ccccc1)Nc1ccc(N2CCCCC2)cc1,2.8µM*,-18%,-3%,-8%,-31%,-3,2.2*
COc1cccc(NS(=O)(=O)c2ccc3[nH]cc(C(=O)NC4CCCCC4)c(=O)c3c2)c1,-42%[59 µM],?,/,12%,/,/,/
CC(=O)Nc1ccc(N2CCCC2)cc1,?,-18%,-9%,9%,3%,-14,6.3*
COc1ccc(OC)c(-c2csc(NC(=O)COC(=O)C3CCC3)n2)c1,?,-34%,-5%,12%,-37%,6,10*
O=C(COC(=O)Cc1cn2ccsc2n1)NC12CC3CC(CC(C3)C1)C2,15%,-2%[11.4 µM],-23%,-10%,7%,-4,/
COc1ccc(CCn2c(=O)c3cccnc3n(CC(=O)Nc3ccc(C)cc3C)c2=O)cc1OC,3%[59 µM],-11%,/,30%,-1%,/,/
CCN(c1ccc(NC(=O)CCc2nc3sc4c(c3c(=O)[nH]2)CCCC4)cc1)C(C)C,2.2µM*,?,-9%,-21%,-33%,-12,2.2*
Cc1ccc(S(=O)(=O)N2CCC(C(=O)Nc3ccc(S(=O)(=O)N4CCCC4)cc3)CC2)cc1C,?,-19%,1%,4%,7%,-10,/
CS(=O)(=O)n1nc(-c2ccco2)nc1NCc1ccccc1Cl,-31%[59 µM],-13%,/,22%,-9%,/,/
CN(C)c1ccc(NC(=O)c2ccc([N+](=O)[O-])cc2Cl)cc1,2µM*,-13%,-3%,-2%,-19%,-1,6.3*
CCN(CC)c1ccc(Nc2nc(-c3cccnc3)cs2)cc1,0.89µM*,13µM*,-13%,40µM*,20µM*,-7,5*
CCOC(=O)N1CCc2c(sc(NCc3cccc(F)c3)c2C(=O)Nc2ccc(OC)cc2)C1,?,10µM*,/,-19%,79µM*,/,2.3*
CCOC(=O)c1nn(-c2ccc(OC)cc2)c(=O)c2c(N)scc12,1.1µM*,?,?,-15%,50µM*,/,4*
c1ccc(-n2nnnc2SCc2cn3ccccc3n2)cc1,?,-29%[57.1 µM],?,-14%,?,1,28*
CC(C)(C)C(=O)Nc1ccc(N2CCCC2)cc1,?,-9%,-3%,26%,?,-10,2.5*
CCCc1nnc(SCC(=O)NC2CCCC2)n1CCOC,2%,-12%,-1%,-4%,-24%,-3,/
Cc1ccc(S(=O)(=O)Nc2cccc(NC(=O)CN3CCCCC3)c2)cc1,?,?,-21%,?,?,1,2.8*
CCN(CC)c1ccc(NC(=O)Cn2nnc(-c3cccc(OC)c3OC)n2)c(C)c1,0.71µM*,-2%,0%,35%,-1%,/,7.1*

# Compound activity as filed in PubChem.
